The source of these data is PubChem BioAssay (NCATS).

SMILES strings stand for the structures. “And” between values parts separate entries of the source, which are not always exact repeats. Equal entries are not always repeated. Results filed as inconclusive are left out. More than one record can exist for a structure, and the calls need not agree. Unmarked numbers belong to inactive results. The source made the active and inactive calls. Calls come from the whole dose curve; as a rule, active = well fitted cell-killing curve with a large enough effect in the repeat runs; inconclusive = weak or mixed curves; inactive = flat fitted curve, though single readings scatter.
% is set by controls: 0 for no effect and ±100 for the full control effect; potency is the fitted concentration of half-maximal effect.

A short description of the assay: qHTS assay for small molecule agonists of the antioxidant response element (ARE) signaling pathway measured by Nrf2-dependant transcriptional activity - cell viability counter screen (AID 720653). As to conditions: ARE-bla HepG2 viability, CellTiter-Glo ATP luminescence, 16 h; max response: active compounds read low. From the text:
National Center for Advancing Translational Sciences [NCATS] NIH Chemical Genomics Center [NCGC] U.S. Environmental Protection Agency [EPA] National Institutes of Environmental Health Sciences [NIEHS] National Toxicology Program [NTP] Assay Overview: Oxidative stress has been implicated in the pathogenesis of a variety of diseases ranging from cancer to neurodegeneration. The antioxidant response element (ARE) signaling pathway plays an important role in the amelioration of oxidative stress. The CellSensor ARE-bla HepG2 cell line (Invitrogen) can be used for analyzing the Nrf2/antioxidant response signaling pathway. Nrf2 (NF-E2-related factor 2) and Nrf1 are transcription factors that bind to AREs and activate these genes. The CellSensor ARE-bla HepG2 cell line contains a beta-lactamase reporter gene under control of the Antioxidant Response Element (ARE) stably integrated into HepG2 cells. The activation of the report gene under culture conditions can be detected by fluorescence intensity. The cytotoxicity of the compounds against the ARE-bla HepG2 cell line was quantified by measuring the intracellular ATP content.
Assay Protocol Summary: ARE-bla HepG2 cells were dispensed at 2,000 cells/5 ul/well in 1536-well black wall/clear bottom plates using a Multidrop Combi (ThermoFisher Scientific, Waltham, MA) dispenser. After the assay plates were incubated at 37C/5% CO2 for 5 hrs, 23 nL of compounds dissolved in DMSO, positive controls or DMSO only was transferred to the assay plate by a pintool work station (Kalypsys, San Diego, CA). The plates were incubated at 37C/5% CO2 for 16 hrs. After 1 uL of LiveBLAzer B/G FRET substrate was added using a Flying Reagent Dispenser (FRD) (Aurora Discovery, San Diego, CA), the assay plates were incubated at room temperature for 2 hrs. The fluorescence intensity was measured by an Envision (PerkinElmer, Shelton, CT) plate reader. Cell viability using CellTiter Glo viability assay (Promega, Madison, WI) was also measured by adding 4 ul/well of CellTiter-Glo reagent into the same assay plate using a FRD. After 30 min incubation at room temperature, the luminescence intensity in the plates was measured using a ViewLux (PerkinElmer) plate reader.
As for `C[C@]12C/C(=C/O)C(=O)C[C@@H]1CC[C@@H]1[C@@H]2CC[C@@]2(C)[C@H]1CC[C@]2(C)O`, the max response was 3.17% and 10.2%. Consider `Oc1ccc(Cl)cc1Cc1ccccc1`, for which the max response is 1.75% and 7.8%.

In the case of `NCC(O)c1ccc(O)cc1` (configuration not stated), the max response is -9.13%. `CC(COc1ccccc1)N(CCCl)Cc1ccccc1` (configuration not stated): the max response is -12.5%. On the same count and under the same terms, for `O=c1oc2ccccc2c(O)c1C(CC(O)c1ccc(-c2ccc(Br)cc2)cc1)c1ccccc1` (configuration not stated) the value was -8.71%. Still for that read-out and setting: for `OCCOc1ccccc1` the value was -0.196% and 2.04% and -9.12%. On the same count and under the same terms, for `Oc1cccc2cccnc12` the value was -16.3%. As to `Oc1ccccc1-c1ccccc1`, the max response is -12.4% and -2.58% and -3.94%; the Potency was 251 µM (active).

For the compound `Clc1ccc(COC(Cn2ccnc2)c2ccc(Cl)cc2Cl)cc1` (configuration not stated), the max response was -7.45%. On the same count and under the same terms, for `CCOP(=S)(OCC)Oc1cc(C)nc(C(C)C)n1` the value was 0.528% and 11.7%; for `CC(C)(C)CC(C)(C)c1ccc(O)cc1`, -9.38%; for `CCCC(C)(COC(N)=O)COC(=O)NC(C)C` (configuration not stated), -3.52% and -3.1%. On the same count and under the same terms, for `N[C@@H](Cc1ccc(N(CCCl)CCCl)cc1)C(=O)O` the value was -3.2% and -6.56%; for `CN(C)CCC=C1c2ccccc2CCc2ccccc21`, -15%; for `CNCC(O)c1ccc(O)cc1` (configuration not stated), 12.1%. As for `NC(=Nc1ccccc1)Nc1ccccc1`, the max response is 3.18%.

Regarding `c1ccc2c(c1)Nc1ccccc1S2`, the max response is -25.7% and -9.49%.

Take `Oc1cc(Cl)ccc1Oc1ccc(Cl)cc1Cl`: the max response is -9.95%.

In the case of `Cc1cc(SCc2sc(-c3ccc(C(F)(F)F)c(F)c3)nc2C)ccc1OCC(=O)O`, the max response is -1.47%.

Consider `O=c1[nH]c2ccccc2n1C1CCN(CCCC(c2ccc(F)cc2)c2ccc(F)cc2)CC1`, for which the Potency is 50.1 µM (active). In the case of `C[C@]12CCC(=O)C(O)=C1CC[C@@H]1[C@@H]2CC[C@]2(C)C(=O)CC[C@@H]12`, the max response was -0.568%.
